# ST2 inh: inhibitors of human ST2 (IL1RL1) binding to IL-33, primary screen, biochemical, AlphaLISA | Interleukin-1 receptor-like 1 (Homo sapiens), Q01638 | AlphaLISA ST2-Fc/biotin-IL-33 interaction, 1 h | inhibition, % for hits at 17 µM | 2.3% of 78,000 active; in the data active = inhibition above about 30%
# Target sequence (Q01638 whole entry, looked up): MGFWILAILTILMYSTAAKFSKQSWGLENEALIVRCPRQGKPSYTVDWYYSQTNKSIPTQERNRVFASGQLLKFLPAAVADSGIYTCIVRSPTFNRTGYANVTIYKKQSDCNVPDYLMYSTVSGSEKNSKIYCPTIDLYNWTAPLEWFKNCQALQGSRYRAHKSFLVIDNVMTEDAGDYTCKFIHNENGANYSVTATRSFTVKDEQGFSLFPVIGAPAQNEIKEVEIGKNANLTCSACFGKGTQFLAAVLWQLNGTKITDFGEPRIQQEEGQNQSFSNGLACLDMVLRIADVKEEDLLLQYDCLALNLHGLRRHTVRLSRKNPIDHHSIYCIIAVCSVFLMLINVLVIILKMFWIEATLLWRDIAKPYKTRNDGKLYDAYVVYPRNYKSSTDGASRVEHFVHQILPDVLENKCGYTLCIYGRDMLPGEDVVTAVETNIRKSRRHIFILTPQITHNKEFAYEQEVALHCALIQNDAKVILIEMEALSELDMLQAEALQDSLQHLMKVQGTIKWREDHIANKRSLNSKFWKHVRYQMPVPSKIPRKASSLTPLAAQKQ
# Numbers stand for hits; i = inactive; ! = a repeat was not active. This is one part of a sample in which hits are shown more often than they occur.
SMILES,ST2 inh
CCC1CCCCN1CCCNC(=O)C1CCN(S(C)(=O)=O)CC1 (stereo unspecified),i
COc1ccc(Br)cc1C=Nc1c(-c2ccco2)nc2ccccn12,30.0%
COc1ccc2oc(=O)c(NC(=O)/C=C/c3ccc(Cl)cc3Cl)cc2c1,i
Cc1nnc(N2C(=O)C(O)=C(C(=O)c3ccco3)C2c2ccccc2F)s1 (stereo unspecified),i
CCOC(=O)c1cccc(NC(=O)N[C@H]2CO[C@H]3[C@@H]2OC[C@H]3OC(=O)Nc2ccccc2)c1,i
O=C1CCCN1CCC(=O)N1CCOC(CCc2ccccc2)C1 (stereo unspecified),i
O=C1NC(=Nc2cccc(Cl)c2Cl)S/C1=C/c1ccco1,i
O[C@H]1C[C@@H]2CN(Cc3ccc(C4CCCCO4)o3)C[C@@H]2C[C@@H]1O (stereo partly specified),i
O=C(O)c1ccc(Sc2nc3ccccc3o2)c([N+](=O)[O-])c1,i
O=C(Nc1nc(-c2ccc3c(c2)OCO3)cs1)c1cc(=O)c2ccccc2o1,45%!
Oc1ccccc1C1=Nc2ccccc2N=C(c2cccc(F)c2)C1,30%
Cc1ccc(NC(=O)COc2c(C)ccc(C)c2C)c([N+](=O)[O-])c1,33%
Cn1c(=O)c2c(nc(NCc3ccco3)n2Cc2c(F)cccc2Cl)n(C)c1=O,i
O=C1c2ccccc2C(=O)c2c1nc1n2CCOC1,i
CCCCOc1ccc(OC(=O)c2ccc(Br)o2)cc1,i
COc1ccc(CCC(=O)NCCc2cccc(Cl)c2)cc1,i
N[C@@H](Cc1c[nH]c2ccccc12)C(=O)O,i
CC1=N/C(=C\c2ccc(OC(F)F)cc2)C(=O)O1,i
Cc1cccc(NC(=O)C(C)N(c2ccccc2)S(C)(=O)=O)c1 (stereo unspecified),i
Cc1ccc(-c2nc(-c3ccncc3)no2)cc1C,i
CCOc1ccc(/C=C2\N=C(c3cccc(C)c3)OC2=O)cc1,i
COc1ccc(NC(=O)N[C@H]2CO[C@H]3[C@@H]2OC[C@H]3OC(=O)Nc2ccc(C(C)=O)cc2)cc1,i
O=C(Nc1ccccc1Cl)c1ccccc1[N+](=O)[O-],i
Cc1cc(C(=O)NC2C3CC4CC(C3)CC2C4)ccc1[N+](=O)[O-] (stereo unspecified),i
COc1ccc(CNC(=O)c2ccc3c(c2)ncn3C2CCCC2)c(OC)c1,i
SMILES,ST2 inh
COc1ccc(CNc2ccc3c(c2)ncn3C2CCCCC2)cc1,39%
NC1=NC2(CCCCC2)N(c2ccc(O)cc2)C(N)=N1,i
COc1cc(C=C2C(=O)OC(C)(C)OC2=O)cc(Br)c1O,i
O=C(Nc1ccc2oc(-c3ccc(F)cc3)nc2c1)c1ccccc1,i
CCN(CC1CCCCO1)C(=O)c1cccc(-n2cnnc2)c1 (stereo unspecified),i
Cc1cc(Br)ccc1NC(=O)c1sc2ccccc2c1Cl,i
O[C@@H]1C[C@@H](c2nc(-c3cccnc3)no2)N(Cc2ccccc2)C1,i
COc1ccc(C(=O)Nc2ccc(-c3nc4cc(C)ccc4o3)c(O)c2)cc1Cl,30%
N#C/C(=C\c1cccs1)c1nc(-c2ccc(Cl)c(Cl)c2)cs1,i
CCN1CCN(CC(=O)N2CCCc3c2c(=O)oc2ccc(OCc4ccccc4)cc32)CC1,30%
O=C(Nc1ccccc1I)c1ccc(Cl)cc1[N+](=O)[O-],30%
O=c1c2c(nc(SCc3ccc(F)cc3)n1-c1ccc(F)cc1)CCS2,i
COc1cccc(NC(=O)N[C@H]2CCN(C(=O)c3cnccn3)[C@@H]2C(=O)N[C@@H](CCCNC(=O)c2cnccn2)C(N)=O)c1,i
COc1ccc(-c2csc(/C(C#N)=C/c3ccccc3OC)n2)cc1,40.0%
O=C(CCCCc1ccccc1)N1CCCn2cncc2C1,i
CC(=O)c1ccc(NC(=O)c2cnc3n(c2=O)CCS3)cc1,i
CC(=O)Nc1ccc(S(=O)(=O)NCCn2c(C)cc3ccccc32)cc1,i
CCN(CC)S(=O)(=O)c1ccc(NC(=O)COc2ccc([N+](=O)[O-])cc2)cc1,i
CCN(C(=O)c1ccccc1Cl)c1ccccc1,i
Cc1cccn2c(=O)c3cc(C(=O)NCc4cccnc4)c(=N)n(CCCn4ccnc4)c3nc12,i
Nc1cc(C(=O)O)ccc1NC1CCCCC1,31%
COc1cc(NC(=O)c2cccc([N+](=O)[O-])c2C)ccc1NC(=O)c1ccco1,i
O=[N+]([O-])c1cc(C=Nc2ccccc2I)ccc1Br,35%
COC(=O)[C@H](Cc1c[nH]c2ccccc12)N1Cc2ncccc2C1=O,i
O=C(CSc1nc2c([nH]c3ccccc32)c(=O)n1-c1ccc(Cl)cc1)Nc1nccs1,31%
SMILES,ST2 inh
Fc1cccc(-c2nnc3n2N=C(c2ccc(Cl)s2)CS3)c1,30.0%
Cc1cccc(Cn2c(CCc3ccccc3O)n[nH]c2=O)c1,i
CN(C)C(=NS(=O)(=O)c1ccc(Br)cc1)c1ccccc1,i
Cc1cc(OCC(=O)Nc2cccc3nsnc23)cc(C)c1Cl,i
CC(Cc1ccco1)NC(=O)C1CCN(c2ccc(-c3cccs3)nn2)CC1 (stereo unspecified),i
Cc1ccccc1CSCC(=O)Nc1c(C)n(C)n(-c2ccccc2)c1=O,i

# Compound activity from PubChem BioAssay.
